Reference: PubChem BioAssay (NCATS)
Records with an inconclusive call do not appear. A call without a number means that no potency is given here. A number with no mark means an inactive call. The source made the active and inactive calls. Calls follow the shape of the dose curve; as a rule, active = well fitted curve in the direction sought with a large enough effect; inconclusive = small, poorly fitted or top-dose-only effect, or another doubt; inactive = no such curve, though single readings can be large; an effect the other way counts as inactive or inconclusive.

Assay: qHTS of pediatric cancer cell lines to identify multiple opportunities for drug repurposing: Primary screen for LAN-5 cells (AID 1347100)
Details: LAN-5 neuroblastoma viability, CellTiter-Glo luminescence, 48 h; series mostly up to 46 µM
Outline: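 Viability after 48 h compound treatment at 37C, 500-1,000 cells/well, read as ATP luminescence with CellTiter-Glo. Primary screens used 11-point (MIPE, 0.78 nM-46 µM) or 8-point (NPC, 0.59 nM-46 µM) final concentrations; follow-up screens used 11-point dilutions.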
For C[C@@H](O)[C@H](N)C(=O)O, the Potency was “inactive”. For Nc1nc2c(ncn2CCC(CO)CO)c(=O)[nH]1, the Potency was “inactive”. In the case of CCOc1nc2cccc(C(=O)O)c2n1Cc1ccc(-c2ccccc2-c2nn[nH]n2)cc1, the Potency is reported as “inactive”. In the case of CC1(C)OC(=O)NC1=O, the Potency is reported as “inactive”. With CCCOC(=O)c1ccccc1 the Potency was “inactive”. With COc1cc(C)c(Cc2cnc(N)nc2N)cc1OC the Potency was “inactive”. With CC(=O)CCC(=O)O the Potency was “inactive”. In the case of [O-][n+]1cccc(CO)c1, the Potency is reported as “inactive”. With Oc1cn2c(n1)Nc1ccc(Cl)c(Cl)c1C2 the Potency was “inactive”. In the case of C[C@@H]1CN(c2c(F)c(F)c3c(=O)c(C(=O)O)cn(C4CC4)c3c2F)C[C@H](C)N1, the Potency is reported as “inactive”. In the case of CC1=C(CC(=O)O)c2cc(F)ccc2/C1=C\c1ccc(S(C)=O)cc1 (configuration not stated), the Potency is reported as “inactive”. For NC1CCN(c2cccc(Cl)n2)CC1, the Potency was “inactive”. For COc1ccc2c(c1)C(=O)N(CCc1ccc(S(=O)(=O)NC(=O)NC3CCCCC3)cc1)C(=O)C2(C)C, the Potency was “inactive”. In the case of Oc1cccc(O)c1, the Potency is reported as “inactive”. In the case of CC(COc1ccccc1)NC(C)C(O)c1ccc(O)cc1 (configuration not stated), the Potency is reported as “inactive”. With CC1(C)S[C@@H]2[C@H](NC(=O)Cc3ccccc3)C(=O)N2[C@H]1C(=O)O (tested in a mixture with another compound) the Potency was “inactive”. In the case of CCC(=O)Nc1ccc(O)cc1, the Potency is reported as “inactive”. For CC[C@@]1(c2ccccc2)NC(=O)N(C)C1=O, the Potency was “inactive”. In the case of Cn1c(=O)c2c(ncn2CC2OCCO2)n(C)c1=O, the Potency is reported as “inactive”. For C[C@@H]1CCN(C(=O)[C@H](CCCN=C(N)N)NS(=O)(=O)c2cccc3c2NC[C@H](C)C3)[C@@H](C(=O)O)C1, the Potency was “inactive”. With Cc1ncc(COP(=O)(O)O)c(C=O)c1O the Potency was “inactive”. C[C@@H]1CC[C@@]2(OC1)O[C@H]1C[C@H]3[C@@H]4CC[C@H]5C[C@@H](O)CC[C@]5(C)[C@H]4CC(=O)[C@]3(C)[C@H]1[C@@H]2C gave an activity change, negative = cytotoxic of -6.9% [at 4.84 µM].

Assay: qHTS of pediatric cancer cell lines to identify multiple opportunities for drug repurposing: Primary screen for BT-12 cells (AID 1347101); also: nearly all actives have a fitted effect of over 25% in size
Details: BT-12 viability, CellTiter-Glo luminescence, 48 h; series mostly up to 57.3 µM
Outline: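 Cells (500-1,000/well) rested 5 h, then received compounds for 48 h; metabolically active cells were measured by CellTiter-Glo luminescence. Final concentrations spanned up to 46 µM (MIPE, 11-point) or 0.59 nM-46 µM (NPC, 8-point) in primary screens, 11-point in follow-ups.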
In the case of CCN(CC)C(=O)Nc1ccc(OCC(O)CNC(C)(C)C)c(C(C)=O)c1 (configuration not stated), the Potency is reported as “inactive”. For CC(C)(O)c1ccccc1CC[C@@H](SCC1(CC(=O)O)CC1)c1cccc(/C=C/c2ccc3ccc(Cl)cc3n2)c1, the Potency was “inactive”. With Cc1cc2c(cc1S(N)(=O)=O)S(=O)(=O)CCC2 the Potency was “inactive”. NC(N)=NCCC[C@H](N)C(=O)O showed an activity change, negative = cytotoxic of 1.23% [at 6.03 µM]. With CC(C)(C)C(=O)C(Oc1ccc(Cl)cc1)n1ccnc1 (configuration not stated) the Potency was “inactive”. With O=C(O)c1ccccc1-c1ccc(C(F)(F)F)cc1 the Potency was “inactive”. In the case of CC(=O)Oc1c(C)c(C)c2c(c1C)CC[C@@](C)(CCC[C@H](C)CCC[C@H](C)CCCC(C)C)O2, the Potency is reported as “inactive”. For Cc1c(Cl)cccc1Nc1ccccc1C(=O)O, the Potency was “inactive”. With CCOc1ccc2ccccc2c1C(=O)N[C@@H]1C(=O)N2[C@@H]1SC(C)(C)[C@@H]2C(=O)O the Potency was “inactive”. For CCCCCCCCCCCCCCCC(=O)NCCO, the Potency was “inactive”. For Cc1ccc(C(C)C)cc2c(C)ccc1-2, the Potency was “inactive”. With O=C1O[C@H](CO)[C@@H](O)[C@H](O)[C@H]1O the Potency was “inactive”. For CC(=O)Oc1ccc(C2(c3ccc(OC(C)=O)cc3)C(=O)Nc3ccccc32)cc1, the Potency was “inactive”. With COc1ccc2cc1Oc1cc3c(cc1OC)CC[N+](C)(C)[C@H]3Cc1ccc(cc1)Oc1c(OC)c(OC)cc3c1[C@@H](C2)[N+](C)(C)CC3 the Potency was “inactive”. In the case of CC1=C(CC(=O)O)c2cc(F)ccc2/C1=C\c1ccc(S(C)(=O)=O)cc1, the Potency is reported as “inactive”. With C#CCN(C)Cc1ccccc1 the Potency was “inactive”. With Cc1ncc([N+](=O)[O-])n1CC(O)CCl (configuration not stated) the Potency was “inactive”. For C[C@@H](O)[C@H](N)C(=O)O, the Potency was “inactive”. In the case of Nc1nc2c(ncn2CCC(CO)CO)c(=O)[nH]1, the Potency is reported as “inactive”. For CCOc1nc2cccc(C(=O)O)c2n1Cc1ccc(-c2ccccc2-c2nn[nH]n2)cc1, the Potency was “inactive”. With CC1(C)OC(=O)NC1=O the Potency was “inactive”. In the case of CCCOC(=O)c1ccccc1, the Potency is reported as “inactive”. For COc1cc(C)c(Cc2cnc(N)nc2N)cc1OC, the Potency was “inactive”. In the case of CC(=O)CCC(=O)O, the Potency is reported as “inactive”. With [O-][n+]1cccc(CO)c1 the Potency was “inactive”. In the case of Oc1cn2c(n1)Nc1ccc(Cl)c(Cl)c1C2, the Potency is reported as “inactive”. For C[C@@H]1CN(c2c(F)c(F)c3c(=O)c(C(=O)O)cn(C4CC4)c3c2F)C[C@H](C)N1, the Potency was “inactive”. With CC1=C(CC(=O)O)c2cc(F)ccc2/C1=C\c1ccc(S(C)=O)cc1 (configuration not stated) the Potency was “inactive”. In the case of NC1CCN(c2cccc(Cl)n2)CC1, the Potency is reported as “inactive”. In the case of COc1ccc2c(c1)C(=O)N(CCc1ccc(S(=O)(=O)NC(=O)NC3CCCCC3)cc1)C(=O)C2(C)C, the Potency is reported as “inactive”.
